The full list was thinned out, with hits kept by preference.
MARV entry inh = blocks Marburg virus binding to or entry into cells. Marburg virus pseudotyped entry inhibition, cell reporter. AID 540276. hit rate 1.8% among 300,000. Potency, µM (doses to about 37.8 µM), usual class: inhibitors; calls by dose curve; tested in HEK293 cells
Shiga toxin inh = inhibitors of Shiga toxin in Vero cells; inhibition, % at 38.7 µM; AID 2315; hit rate 9.2% among 290,000; Vero cells, Shiga toxin protein synthesis inhibition reporter; in the data active = inhibition mostly above about 28%, no sharp cut-off; inactive = mostly below about 43%
AMA1-RON2 inh = inhibitors of Plasmodium falciparum AMA1-RON2 interaction. AlphaScreen AMA1-biotinylated RON2 peptide binding. Potency, µM (doses to about 58.2 µM), most hits filed as inhibitors. hit rate 0.2% among 360,000. AID 720542; active = well fitted inhibition curve with a large enough effect; inconclusive = small, poorly fitted or top-dose-only effect; inactive = no such curve, though single readings can be large or run the other way; note: nearly all actives have a fitted effect of over 45% in size
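AMA1 (3D7) with his tag at 25 nM final met compounds first, then biotinylated RON2 peptide at 25 nM; detection used donor plus acceptor beads, 10 µg/mL apiece, read by AlphaScreen after 30 min at room temperature.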
Lassa entry inh = blocks Lassa virus binding to or entry into cells. Lassa virus pseudotype entry inhibition, cell reporter. Potency, µM (series often up to 37.9 µM), usual class: inhibitors. hit rate 1.2% among 300,000. AID 540256; calls by dose curve; tested in HEK293 cells; note: nearly all actives have a fitted effect of over 50% in size
CHX counter = counter-screen for Shiga toxin inhibitors: cycloheximide protein synthesis inhibition; hit rate 12% among 300,000; max response, %; AID 2314; cell reporter, cycloheximide protein synthesis inhibition counterscreen; in the data active = max response mostly above about 13%, no sharp cut-off; inactive = mostly below about 14%; note: read at 38.3 µM for the half of the compounds with a filed dose
Numbers stand for hits; [ ] = another dose, or the depositor's remark.

Screening COc1ccc(-c2noc(CN(C)Cc3ccccc3)n2)c(OC)c1OC returned Shiga toxin inh inactive, AMA1-RON2 inh inactive and CHX counter 15.
`Cc1csc(NC(=O)c2ccccc2)n1` gave AMA1-RON2 inh inactive and CHX counter 43.
Cn1c(C(=O)N2CCN(c3ccc(Cl)cc3)CC2)cc2c(=O)[nH]c3ccccc3c21 was read as MARV entry inh inconclusive, Shiga toxin inh inactive, AMA1-RON2 inh inactive, Lassa entry inh inactive and CHX counter inactive.
CC(CNC(=O)CC[C@H]1O[C@@H](n2cnc3c(NC(=O)c4ccccc4)ncnc32)[C@H](O)[C@@H]1O)c1ccccc1 (stereo not given in full) was read as AMA1-RON2 inh inactive.
`Cn1ccsc1=NC(=O)c1ccc(S(=O)(=O)C(F)F)cc1` gave MARV entry inh inactive, Shiga toxin inh 69.2, AMA1-RON2 inh inactive, Lassa entry inh inactive and CHX counter 26.4.
`C=CCSc1nnc2c(n1)OC(c1cccnc1)N(C(C)=O)c1ccccc1-2` (stereo not given) gave MARV entry inh inactive, Shiga toxin inh inactive, AMA1-RON2 inh inactive, Lassa entry inh inactive and CHX counter inactive.
For S=C1CSc2ccccc2N1 the results were MARV entry inh inactive, Shiga toxin inh inactive, AMA1-RON2 inh inactive, Lassa entry inh inactive and CHX counter inactive.
Screening CCOc1ccc2c(c1)C(c1ccccc1)=NNC(c1ccccc1)=N2 returned MARV entry inh inactive, Shiga toxin inh 57, AMA1-RON2 inh inactive, Lassa entry inh inactive and CHX counter 45.
`CC1CCc2c(sc(NC(=O)CSc3nc(N)cc(=O)[nH]3)c2C(N)=O)C1` (stereo not given) gave MARV entry inh inconclusive, AMA1-RON2 inh inactive and Lassa entry inh inactive.
Screening O=c1[nH]c(SCc2cccc(Cl)c2)nc2[nH]ncc12 returned Shiga toxin inh inactive, AMA1-RON2 inh inactive and CHX counter 20.5.
For O=S(=O)(Nc1cccc(-c2ccc3nncn3n2)c1)c1cc(F)ccc1F the results were MARV entry inh inactive, AMA1-RON2 inh inactive and Lassa entry inh inactive.
For CC(C)c1ccc(NC(=O)CN2C(=O)CN=C(c3ccccc3)c3ccccc32)cc1 the results were MARV entry inh inactive and Lassa entry inh inactive.
COCCNC(=O)CCc1nnc2ccc(N3CCC(C)CC3)nn12 was read as Shiga toxin inh inactive, AMA1-RON2 inh inactive and CHX counter inactive.
Screening CCOC(=O)c1ccc(NC(=O)C23CCC(C)(C(=O)O2)C3(C)C)cc1 (stereo not given) returned MARV entry inh inconclusive, Shiga toxin inh 65, AMA1-RON2 inh inactive, Lassa entry inh inconclusive and CHX counter 50.
`CC(C)(C)c1ccc(C(=O)NNC(=O)c2ccc(Cl)cc2)cc1` gave MARV entry inh inactive, Shiga toxin inh inactive, AMA1-RON2 inh inactive, Lassa entry inh inactive and CHX counter inactive.
For COc1ccc(/C=N\NC(=O)c2ccccc2)cc1COc1ccccc1 the results were MARV entry inh inactive, Shiga toxin inh 45, AMA1-RON2 inh inactive, Lassa entry inh inconclusive and CHX counter 25.
Screening COc1ccccc1N(CC(=O)Nc1ccc2c(c1)OCCO2)S(=O)(=O)c1ccc(C)cc1 returned MARV entry inh inconclusive, Shiga toxin inh 47, AMA1-RON2 inh inactive, Lassa entry inh inconclusive and CHX counter 32.
For Oc1ccccc1C=Nc1ccccc1-c1nc2ccccc2[nH]1 the results were MARV entry inh inconclusive, Shiga toxin inh 75.3, AMA1-RON2 inh inactive, Lassa entry inh inconclusive and CHX counter 38.3.
Screening COc1cccc(/C=N/NC(=O)CNC(=O)c2cccnc2)c1O returned MARV entry inh inconclusive, Shiga toxin inh inactive, AMA1-RON2 inh inactive, Lassa entry inh inactive and CHX counter inactive.
CC(C)N(C)C1CCN(C(=O)Nc2ccc(Cl)cc2)CC1 was read as MARV entry inh inactive, Shiga toxin inh inactive, AMA1-RON2 inh inactive, Lassa entry inh inactive and CHX counter inactive.
Screening O=C(Nc1ccc(Cl)c(Cl)c1)OCc1cncs1 returned MARV entry inh inactive, Shiga toxin inh 42.2, AMA1-RON2 inh inactive, Lassa entry inh inactive and CHX counter 38.9.
COc1ccc2cc(C(=O)NCC(=O)O)sc(=O)c2c1OC was read as MARV entry inh inconclusive, Shiga toxin inh inactive, AMA1-RON2 inh inactive, Lassa entry inh inactive and CHX counter inactive.
Screening O=[N+]([O-])c1ccc2nnn(O)c2c1 returned MARV entry inh inactive, Shiga toxin inh inactive, AMA1-RON2 inh inactive[11.6 µM], Lassa entry inh inactive and CHX counter inactive.
Screening Cc1ccnc(NC(=O)c2cccc(OC(F)F)c2)n1 returned MARV entry inh inconclusive, Shiga toxin inh 69, AMA1-RON2 inh inactive, Lassa entry inh inactive and CHX counter inactive.
CCOC(=O)c1[nH]c2cc(OC)c(OC)cc2c1N was read as MARV entry inh inactive, Shiga toxin inh inactive, AMA1-RON2 inh inactive, Lassa entry inh inactive and CHX counter inactive.
`COC(=O)c1ccccc1S(=O)(=O)N(Cc1cc2ccc(OC)cc2[nH]c1=O)CC1CCCO1` (stereo not given) gave MARV entry inh inactive, Shiga toxin inh inactive, AMA1-RON2 inh inactive, Lassa entry inh inactive and CHX counter inactive.
Cc1ccc(/C=C2\C(=O)NC(=S)N(c3ccccc3F)C2=O)s1 was read as MARV entry inh inconclusive, Shiga toxin inh inactive, AMA1-RON2 inh inactive, Lassa entry inh inconclusive and CHX counter inactive.
`COCCN1C(=O)C(=O)/C(=C(/O)c2ccc(OC(C)C)cc2)C1c1cccnc1` (stereo not given) gave MARV entry inh inactive, Shiga toxin inh inactive, AMA1-RON2 inh inactive, Lassa entry inh inactive and CHX counter inactive.
For CC[Si](CC)(CC)O[C@H]([C@@H](C)COCOC)[C@@H](C)COCc1ccc(OC)cc1 the results were Shiga toxin inh inactive and CHX counter inactive.
For Cc1c(C)c2cccnc2c2ncccc12 the results were AMA1-RON2 inh inactive.
CCN1C(=O)[C@@H]2[C@H]3[C@H](O)[C@H](O)CC(=NO[C@H](C)c4cn([C@H](CO)Cc5ccccc5)nn4)[C@@H]3CC[C@H]2C1=O was read as MARV entry inh inactive and Lassa entry inh inactive.
Screening Cc1ccnc(NCc2ccc(Cl)cc2)c1 returned MARV entry inh inconclusive, Shiga toxin inh 49, AMA1-RON2 inh inactive, Lassa entry inh inconclusive and CHX counter 25.
`O=C(NC(=S)Nc1ccc(-c2ccc(CO)o2)cc1)c1cccs1` gave MARV entry inh inactive, Shiga toxin inh 66.7, AMA1-RON2 inh inactive, Lassa entry inh inactive and CHX counter 46.1.
For Cc1ccsc1C(=O)NNC(=S)NC1CCCCC1 the results were Shiga toxin inh 37, AMA1-RON2 inh inactive and CHX counter 38.
CCOc1ncccc1C(=O)OCc1ccc(Cl)cc1 was read as MARV entry inh inactive, Shiga toxin inh inactive, AMA1-RON2 inh inactive, Lassa entry inh inconclusive and CHX counter inactive.
Screening COc1ccccc1Oc1ncnc2c1oc1ccccc12 returned MARV entry inh inactive, Shiga toxin inh inactive, AMA1-RON2 inh inactive, Lassa entry inh inactive and CHX counter 21.0.
CCC(=O)N1CCc2cc(Br)cc(S(=O)(=O)NCc3ccco3)c21 was read as MARV entry inh inconclusive, Shiga toxin inh 106, AMA1-RON2 inh inactive, Lassa entry inh inactive and CHX counter 35.
For O=C(CS(=O)(=O)c1ccccc1)Nc1ncc([N+](=O)[O-])s1 the results were MARV entry inh inactive, Shiga toxin inh inactive, AMA1-RON2 inh inactive, Lassa entry inh inactive and CHX counter inactive.
COc1cc2oc(=O)c(CC(=O)N3CCCCC3)c(C)c2cc1Cl was read as MARV entry inh inconclusive and Lassa entry inh inactive.
Cc1ccc(S(=O)(=O)N(C)C)cc1NC(=O)c1ccc2ccccc2n1 was read as Shiga toxin inh inactive, AMA1-RON2 inh inactive and CHX counter 37.0.

Compound activity from PubChem BioAssay.
